# DT40 TDP1 no CPT – qHTS for Inhibitors of human tyrosyl-DNA phosphodiesterase 1 (TDP1): qHTS in cells in absence of CPT | DT40 Tdp1-/- hTDP1 cells, no CPT, ATP luminescence, 48 h | Potency, µM (series often up to 46.2 µM), without a hit: top-dose activity change, negative = growth inhibition, hits mostly inhibitors | 15% of 420,000 active | AID 686978, 2013; note: potency is the fitted concentration of half-maximal effect; nearly all actives have a fitted effect of over 55% in size
#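 Compound effects on proliferation are scored in DT40 Tdp1-/-;hTDP1 cells in the absence of CPT. ATP levels (CellTiter-Glo luminescence) are recorded after a ≥48 hr, 37 °C incubation.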
# HT1080NT lethal – qHTS for induction of synthetic lethality in tumor cells producing 2HG: qHTS for the HT-1080-NT fibrosarcoma cell line | HT-1080-NT fibrosarcoma viability, CellTiter-Glo ATP luminescence, 48 h | Potency, µM (top dose mostly 46.1 µM), for the others: at the top dose activity, negative = less viability, usual class: cytotoxic | 1.6% of 360,000 active;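 note: NT is the 2HG producing partner of a matched IDH1 knockdown line; potency is the fitted concentration of half-maximal effect; 0% = DMSO-treated cells and -100% = media-only wells without cells; nearly all actives have a fitted effect of over 55% in size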
#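 Read-out is CellTiter-Glo luminescence after 10 minutes at room temperature, following 48 hours' compound treatment of HT-1080-NT cells (750 cells/well, RPMI, 5% FBS, 37 degrees C).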
# HT1080 IDH1KD tx – qHTS for induction of synthetic lethality in tumor cells producing 2HG: qHTS for the HT-1080-IDH1KD cell line; HT-1080 IDH1 knockdown viability, ATP luminescence, 48 h; Potency, µM (series often up to 46.1 µM), for inactives: at the highest dose activity, negative = toxicity, usual class: cytotoxic; 2% of 360,000 active;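 note: potency is the fitted concentration of half-maximal effect; 0% = DMSO wells and -100% = cell-free medium wells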
#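 % activity derives from luminescence (CellTiter-Glo), normalised to DMSO and no-cell wells. HT-1080-IDH1KD cells, 750/well, had 48 h compound exposure at 37 °C.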
# IL1B secr inh – qHTS for Inhibitors of Inflammasome Signaling: IL-1-beta AlphaLISA Primary Screen; THP-1 LPS/ATP IL-1B secretion, AlphaLISA, 16 h; hits give low values; activity change, % at 57.5 µM; 4.7% of 360,000 active; AID 743279, 2014; in the data active = activity change below about -50%; inconclusive = mostly about -30% to -49%
#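 Secreted IL-1B measured by AlphaLISA bead assay after 16 h compound exposure of THP-1 cells; compounds (final up to 57.5 uM) added 1 h before LPS (250 ng/mL) and ATP (1.25 mM) stimulation; lower signal means less secretion.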
# TDP1 cell CPT – qHTS for Inhibitors of human tyrosyl-DNA phosphodiesterase 1 (TDP1): qHTS in cells in presence of CPT; chicken DT40 Tdp1-/-;hTDP1 cells + 20 nM CPT, ATP luminescence, 48 h; Potency, µM (top dose mostly 46.2 µM), inactives show at the top dose activity change, negative = growth inhibition, actives largely listed as inhibitors; 12% of 420,000 active; note: potency is the fitted concentration of half-maximal effect; nearly all actives have a fitted effect of over 55% in size
#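 Chicken DT40 Tdp1-/- cells stably complemented with human TDP1 were seeded at 400 cells/well in medium containing 20 nM camptothecin, exposed to pin-transferred compounds, and grown at 37 °C for at least 48 hr. Viability was read as ATP luminescence.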
# The depositor's hits bear a star; ? = inconclusive; . = no result given; [ ] = dose if it differs, or a comment. An excerpt weighted towards active compounds, which were near 19% of everything screened. Unless noted, calls come from the whole dose curve; as a rule, active = well fitted curve in the direction sought with a large enough effect; inconclusive = small, poorly fitted or top-dose-only effect, or another doubt; inactive = no such curve, though single readings can be large; an effect the other way counts as inactive or inconclusive. Unless noted, % is set by controls: 0 for no effect and ±100 for the full control effect.
SMILES,DT40 TDP1 no CPT,HT1080NT lethal,HT1080 IDH1KD tx,IL1B secr inh,TDP1 cell CPT
COc1ccc(OC)c(NC(=O)Cn2cc(C(=O)c3ccccc3F)c3ccccc32)c1,23.1µM*,.,.,.,?
N=C1c2ccccc2CN1NC(=O)c1ccc(Br)cc1,2.2%,0.9%,-4.3%,-102.0*,-15.5%
CCCCCn1c(CN2CCN(C(=O)OCC)CC2)nc2c1c(=O)n(C)c(=O)n2C,?,0.6%,3.7%,23.8,?
O=C1NC(=O)C2(Cc3ccccc3N3CCCC32)C(=O)N1c1ccc(Cl)cc1 (centres undefined),?,?,-4.2%,18.4,?
CN=C1CN=C(c2ccc[nH]2)c2cc(Cl)ccc2N1,0.112µM*,.,.,.,0.0794µM*
CC[C@@]1(C(=O)OC)N[C@H](CN(C)C(=O)c2ccc(C(C)(C)C)cc2)[C@@H]2C(=O)N(Cc3ccccc3)C(=O)[C@@H]21,16.4µM*,14.3%,3.4%,-20.0,?
COc1ccc(NS(=O)(=O)c2ccc(OCC(=O)N3CCN(C)CC3)cc2)cc1Cl,-7.9%,-8.0%,1.9%,9.9,-25.1%
CCOP(=S)(OCC)SCCSCC,-8.2%,23.0%,12.6%,22.2,-13.8%
C[C@@H](N)C(=O)c1ccccc1,-19.7%[92.5 µM],.,.,.,-26.7%[92.5 µM]
CCOC(=O)c1ccc(N=C(C)c2c(O)[nH]c(=O)[nH]c2=O)cc1,2.7%,?,?,4.3,6.4%
CCC(=O)OC1CCC2C3CCc4cc(O)ccc4C3CC[C@]12C (some centres undefined),20.6µM*,.,.,.,20.6µM*
O=C(Cc1ccccc1F)N1CCN(CC(=O)N2CCCC2)CC1,-9.1%,4.7%,15.3%,14.9,17.1%
O=C(CC1CCCCC1)c1c(O)c2ccccc2oc1=O,?,7.94µM*,?,16.3,18.4µM*
CCOC(=O)[C@]12Cc3cc(OC)ccc3[C@H]1N(Cc1ccccc1)C(=O)c1cc(F)c(F)cc12,?,-1.5%,-1.1%,-20.9,?
CC1=C(C)CN2CC(C#N)=C(N)C2C1 (centres undefined),?,?,21.6%,9.1,?
CCOc1ccc2nc(NC(=O)c3cccn(Cc4ccccc4Cl)c3=O)sc2c1,15.5%,.,.,.,-3.5%
Cc1ccc(/C=C2\C(=O)NC(=S)N(c3ccc(F)cc3)C2=O)o1,14.6µM*,9.9%,-0.2%,2.8,7.31µM*
CC(C)C[C@H](CN)CC(=O)O,-18.1%,.,.,.,-16.6%
c1ccc(C2CN3CCC2CC3)cc1 (centres undefined),-4.4%,-4.7%,-0.2%,0.4,4.8%
O=C1NC(=S)NC(=O)C1=Cc1ccc2c(c1)CCN2CCCCl,14.6µM*,7.2%,9.2%,12.0,?
CCc1ccc([C@H]2[C@@H]3C(=O)C[C@@H]4C(=O)N(Cc5ccccc5)C(=O)[C@@H]4[C@@H]3CN2S(=O)(=O)c2ccc(C)cc2)cc1,?,0.1%,5.7%,-14.6,?
CC1=C/C(=N\NC(=S)NCCc2ccccc2)CC(C)(C)C1,?,5.8%,0.8%,-6.8,?
COc1ccc(-c2nc(SCC(=O)NC(C)CCc3ccccc3)n[nH]2)cc1 (centres undefined),11.6µM*,.,.,.,11.6µM*
COC(=O)C1=C(c2cccc(OC)c2OC)C[C@@H]2CC[C@H]1N2C,-13.3%,13.2%,19.7%,9.1,-1.6%
O=C(CF)NC(Nc1cccc2cccnc12)C(Cl)(Cl)Cl (centres undefined),?,-5.1%,-9.8%,23.6,?

# Bioassay records from PubChem.
